From PubChem BioAssay (EPA / NIEHS)
The source made the active and inactive calls. Rule for the calls: active = hit-call score of the fitted dose curve at least 0.9, where 1 is the maximum; inactive = score below 0.9.

What follows are compounds tested on Bcl-2 (BAX) gene, BAX (gene 581) (assay: LTEA_HepaRG_BAX: Life Technologies and Expression Analysis (LTEA) Assay for Bcl-2 (BAX) gene using HepaRG (AID 2283470)). Conditions: mRNA level, 48 h; actives raise or lower the signal.
Outline: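 Cells were thawed, plated for 48 h, moved to serum-free induction medium and dosed for 48 h (highest concentration 100 uM, half-log steps, 0.5% DMSO). Total RNA was then analysed for BAX expression by qRT-PCR.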
With COP(=O)(NC(C)=O)SC (stereo not given) the outcome was “inactive”. With CSc1nc(NC(C)C)nc(NC(C)C)n1 the outcome was “inactive”. For CC(=NC#N)N(C)Cc1ccc(Cl)nc1, the outcome was “inactive”. With CN1COCN(Cc2cnc(Cl)s2)C1=N[N+](=O)[O-] the outcome was “inactive”. In the case of COc1ccc(C(=CC(=O)N2CCOCC2)c2ccc(Cl)cc2)cc1OC, the outcome is reported as “inactive”. In the case of CNC(=O)ON=C(C)SC, the outcome is reported as “inactive”. For CCOP(=S)(OCC)SCCSCC, the outcome was “inactive”. In the case of COP(=O)(OC)C(O)C(Cl)(Cl)Cl (stereo not given), the outcome is reported as “inactive”. CCOP(=O)(OCC)Oc1cc(C)nc(C(C)C)n1 was tested, and the outcome was “inactive”. With CCC(CC)Nc1c([N+](=O)[O-])cc(C)c(C)c1[N+](=O)[O-] the outcome was “inactive”. CCOP(=S)(OCC)Oc1ccc([N+](=O)[O-])cc1 was tested, and the outcome was “inactive”. For CC(C1CC1)C(O)(Cn1cncn1)c1ccc(Cl)cc1 (stereo not given), the outcome was “inactive”. With CNC(=O)ON=C(SC)C(=O)N(C)C the outcome was “inactive”. CNC(=O)Oc1cccc2c1OC(C)(C)O2 was tested, and the outcome was “inactive”. In the case of CCc1cnc(C2=NC(C)(C(C)C)C(=O)N2)c(C(=O)O)c1 (stereo not given), the outcome is reported as “inactive”. Cc1cc(C2CC2)nc(Nc2ccccc2)n1 was tested, and the outcome was “inactive”. In the case of CCCSP(=O)(OCC)SCCC, the outcome is reported as “inactive”. For COc1cc(OC)nc(Sc2cccc(Cl)c2C(=O)O)n1, the outcome was “inactive”. With CC1(C(=O)Nc2ccc(O)c(Cl)c2Cl)CCCCC1 the outcome was “inactive”. In the case of CSc1nnc(C(C)(C)C)c(=O)n1N, the outcome is reported as “inactive”. In the case of CCC(=O)Nc1ccc(Cl)c(Cl)c1, the outcome is reported as “inactive”. For CCOP(=O)(NC(C)C)Oc1ccc(SC)c(C)c1 (stereo not given), the outcome was “inactive”. In the case of CSC1=N[C@@](C)(c2ccccc2)C(=O)N1Nc1ccccc1, the outcome is reported as “inactive”. CC(Oc1cccc(Cl)c1)C(=O)O (stereo not given) was tested, and the outcome was “inactive”. In the case of CCCCOC(=O)c1ccccc1C(=O)O, the outcome is reported as “inactive”. CON=C(C(=O)OC)c1ccccc1CON=C(C)c1cccc(C(F)(F)F)c1 was tested, and the outcome was “inactive”. C#CC(C)(C)NC(=O)c1cc(Cl)cc(Cl)c1 was tested, and the outcome was “inactive”. CC[C@H](C)[C@H]1O[C@]2(C=C[C@@H]1C)C[C@@H]1C[C@@H](C/C=C(\C)[C@@H](O[C@H]3C[C@H](OC)[C@@H](O[C@H]4C[C@H](OC)[C@@H](NC)[C@H](C)O4)[C@H](C)O3)[C@@H](C)/C=C/C=C3\CO[C@@H]4[C@H](O)C(C)=C[C@@H](C(=O)O1)[C@]34O)O2 was tested, and the AC50 was 50 µM (active). For Nc1c(Cl)cc([N+](=O)[O-])cc1Cl, the outcome was “inactive”. CC(C)N(C(=O)SCC(Cl)=C(Cl)Cl)C(C)C was tested, and the outcome was “inactive”. In the case of Cc1nn(-c2cc(NS(C)(=O)=O)c(Cl)cc2Cl)c(=O)n1C(F)F, the outcome is reported as “inactive”. With C[Si](Cn1cncn1)(c1ccc(F)cc1)c1ccc(F)cc1 the AC50 was 78.9 µM (active). CNc1cnn(-c2cccc(C(F)(F)F)c2)c(=O)c1Cl was tested, and the outcome was “inactive”. In the case of C#CCC1=C(C)C(OC(=O)C2C(C=C(C)C)C2(C)C)CC1=O (stereo not given), the outcome is reported as “inactive”.

The compounds below were run on adenosine kinase (ADK) gene, ADK (gene 132) (assay: LTEA_HepaRG_ADK: Life Technologies and Expression Analysis (LTEA) Assay for adenosine kinase (ADK) gene using HepaRG (AID 2283471)). Conditions: mRNA level, 48 h; actives raise or lower the signal.
Outline: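 ADK expression quantified by qRT-PCR, normalised to three housekeeping genes, after 48 h exposure of HepaRG cells to eight concentrations (top 100 uM, half-log steps, duplicate, 0.5% DMSO). Up- or down-regulation fitted relative to vehicle.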
COP(=O)(NC(C)=O)SC (stereo not given) was tested, and the outcome was “inactive”. With CSc1nc(NC(C)C)nc(NC(C)C)n1 the outcome was “inactive”. For COP(=O)(OC)OC(Br)C(Cl)(Cl)Br (stereo not given), the outcome was “inactive”. For CC(=NC#N)N(C)Cc1ccc(Cl)nc1, the outcome was “inactive”. For CN1COCN(Cc2cnc(Cl)s2)C1=N[N+](=O)[O-], the outcome was “inactive”. In the case of COc1ccc(C(=CC(=O)N2CCOCC2)c2ccc(Cl)cc2)cc1OC, the outcome is reported as “inactive”. With CNC(=O)ON=C(C)SC the outcome was “inactive”. With CCOP(=S)(OCC)SCCSCC the outcome was “inactive”. With COP(=O)(OC)C(O)C(Cl)(Cl)Cl (stereo not given) the outcome was “inactive”. In the case of CCOP(=O)(OCC)Oc1cc(C)nc(C(C)C)n1, the outcome is reported as “inactive”. For CCC(CC)Nc1c([N+](=O)[O-])cc(C)c(C)c1[N+](=O)[O-], the outcome was “inactive”. In the case of CCOP(=S)(OCC)Oc1ccc([N+](=O)[O-])cc1, the outcome is reported as “inactive”. With CC(C1CC1)C(O)(Cn1cncn1)c1ccc(Cl)cc1 (stereo not given) the outcome was “inactive”. CNC(=O)ON=C(SC)C(=O)N(C)C was tested, and the outcome was “inactive”. CNC(=O)Oc1cccc2c1OC(C)(C)O2 was tested, and the outcome was “inactive”. In the case of CCc1cnc(C2=NC(C)(C(C)C)C(=O)N2)c(C(=O)O)c1 (stereo not given), the outcome is reported as “inactive”. Cc1cc(C2CC2)nc(Nc2ccccc2)n1 was tested, and the outcome was “inactive”. In the case of CCCSP(=O)(OCC)SCCC, the outcome is reported as “inactive”. For COc1cc(OC)nc(Sc2cccc(Cl)c2C(=O)O)n1, the outcome was “inactive”. With CC1(C(=O)Nc2ccc(O)c(Cl)c2Cl)CCCCC1 the outcome was “inactive”. With CSc1nnc(C(C)(C)C)c(=O)n1N the outcome was “inactive”. With CCC(=O)Nc1ccc(Cl)c(Cl)c1 the outcome was “inactive”. In the case of CCOP(=O)(NC(C)C)Oc1ccc(SC)c(C)c1 (stereo not given), the outcome is reported as “inactive”. CC1=NNC(=O)N(/N=C/c2cccnc2)C1 was tested, and the outcome was “inactive”. CSC1=N[C@@](C)(c2ccccc2)C(=O)N1Nc1ccccc1 was tested, and the outcome was “inactive”. CC(Oc1cccc(Cl)c1)C(=O)O (stereo not given) was tested, and the outcome was “inactive”. CCCCOC(=O)c1ccccc1C(=O)O was tested, and the outcome was “inactive”. With CON=C(C(=O)OC)c1ccccc1CON=C(C)c1cccc(C(F)(F)F)c1 the outcome was “inactive”. With C#CC(C)(C)NC(=O)c1cc(Cl)cc(Cl)c1 the outcome was “inactive”. In the case of CC[C@H](C)[C@H]1O[C@]2(C=C[C@@H]1C)C[C@@H]1C[C@@H](C/C=C(\C)[C@@H](O[C@H]3C[C@H](OC)[C@@H](O[C@H]4C[C@H](OC)[C@@H](NC)[C@H](C)O4)[C@H](C)O3)[C@@H](C)/C=C/C=C3\CO[C@@H]4[C@H](O)C(C)=C[C@@H](C(=O)O1)[C@]34O)O2, the AC50 is reported as 50 µM (active). With Nc1c(Cl)cc([N+](=O)[O-])cc1Cl the AC50 was 64.1 µM (active). For CC(C)N(C(=O)SCC(Cl)=C(Cl)Cl)C(C)C, the outcome was “inactive”. For Cc1nn(-c2cc(NS(C)(=O)=O)c(Cl)cc2Cl)c(=O)n1C(F)F, the outcome was “inactive”. For C[Si](Cn1cncn1)(c1ccc(F)cc1)c1ccc(F)cc1, the outcome was “inactive”. In the case of CNc1cnn(-c2cccc(C(F)(F)F)c2)c(=O)c1Cl, the outcome is reported as “inactive”. With C#CCC1=C(C)C(OC(=O)C2C(C=C(C)C)C2(C)C)CC1=O (stereo not given) the outcome was “inactive”.
